Screening data as filed in PubChem.
Sampled rows, rich in hits. Any-hit rate of the full collection: about 18%.
TDP1 cell CPT – DT40-hTDP1 cell growth loss with CPT; AID 686979; chicken DT40 Tdp1-/-;hTDP1 cells + 20 nM CPT, ATP luminescence, 48 h; 420,000 tested, 12% active; Potency, µM (top dose mostly 46.2 µM), usual class: inhibitors; also: nearly all actives have a fitted effect of over 55% in size
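Chicken DT40 Tdp1-/- cells stably complemented with human TDP1 were seeded at 400 cells/well in medium containing 20 nM camptothecin, exposed to pin-transferred compounds, and grown at 37 °C for at least 48 hr. Viability was read as ATP luminescence.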
DT40 TDP1 no CPT – qHTS for Inhibitors of human tyrosyl-DNA phosphodiesterase 1 (TDP1): qHTS in cells in absence of CPT | DT40 Tdp1-/- hTDP1 cells, no CPT, ATP luminescence, 48 h | AID 686978, 2013 | 420,000 tested, 15% active | Potency, µM (series often up to 46.2 µM), hits mostly inhibitors; also: nearly all actives have a fitted effect of over 55% in size
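Stably hTDP1-transfected Tdp1-null chicken DT40 cells were treated with library compounds minus camptothecin and grown for at least 48 hr at 37 °C, after which cellular ATP was quantified by luminescence.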
LDHA block – inhibitors of human lactate dehydrogenase A; purified LDHA, NADH/diaphorase-resazurin fluorescence; stronger effect = lower value; AID 1347041; P00338; 480,000 tested, 0.15% active; activity change, % (values are at about 110 or 230 µM); in the data active = activity change below about -30%; inconclusive = mostly about -25% to -30%
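Remaining NADH was detected by diaphorase (0.133 mg/mL) converting 37 µM resazurin to fluorescent resorufin, read at 0 and 20 minutes. The preceding 5-minute room-temperature reaction used 2 nM LDHA, 0.2 mM sodium pyruvate and 0.06 mM NADH at pH 7.4.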
IL1B secr inh – inhibitors of inflammasome signaling (IL-1 beta secretion); THP-1 LPS/ATP IL-1B secretion, AlphaLISA, 16 h; stronger effect = lower value; activity change, % at 57.5 µM; 360,000 tested, 4.7% active; AID 743279; in the data active = activity change below about -50%; inconclusive = mostly about -30% to -49%
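THP-1 cells pretreated 1 hr with compounds (up to 57.5 uM final), then stimulated with LPS (250 ng/mL final) plus ATP (1.25 mM final); secreted IL-1B measured by AlphaLISA after 16 hr, decreased signal indicating inhibition.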
Gal4-VP16 FLuc – counter-screen for ROR gamma inhibitors: Gal4-VP16 reporter. Drosophila S2 Gal4-VP16 UAS-luciferase, luminescence, 20 h. Potency, µM (doses to about 53.6 µM), most hits filed as inhibitors. 310,000 tested, 3.5% active. AID 2546;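 also: Gal4-VP16 expression switched on by copper sulfate through the metallothionein promoter; nearly all actives have a fitted effect of over 50% in size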
RORgamma inh – ROR gamma (mouse) transcription inhibition; Drosophila S2 Gal4-RORgamma UAS-luciferase reporter, 20 h; AID 2551; P51450; 310,000 tested, 5.4% active; Potency, µM (titrated, usually from 53.6 µM), actives largely listed as inhibitors; also: nearly all actives have a fitted effect of over 60% in size
Target sequence (P51450 whole entry, looked up, the tested form may be a part): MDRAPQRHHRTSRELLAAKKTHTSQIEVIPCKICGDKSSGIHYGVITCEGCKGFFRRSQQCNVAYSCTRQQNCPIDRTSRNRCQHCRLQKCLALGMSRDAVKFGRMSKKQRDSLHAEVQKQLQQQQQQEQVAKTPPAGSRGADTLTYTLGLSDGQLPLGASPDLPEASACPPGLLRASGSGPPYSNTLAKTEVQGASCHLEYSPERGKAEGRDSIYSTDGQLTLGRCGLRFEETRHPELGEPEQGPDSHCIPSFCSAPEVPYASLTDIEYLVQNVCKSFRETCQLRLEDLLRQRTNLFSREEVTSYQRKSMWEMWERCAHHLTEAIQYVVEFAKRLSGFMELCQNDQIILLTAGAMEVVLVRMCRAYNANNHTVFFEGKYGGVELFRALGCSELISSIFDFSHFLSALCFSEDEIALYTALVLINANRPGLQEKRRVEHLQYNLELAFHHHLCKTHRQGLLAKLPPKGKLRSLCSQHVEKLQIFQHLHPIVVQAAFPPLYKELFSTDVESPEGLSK
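Compounds are pin-transferred onto Drosophila Schneider cells expressing a copper-inducible Gal4–ROR gamma transactivation domain fusion. After 1 hr, copper sulfate is added to 700 uM final; luciferase is read 20 hr later.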
A number is an active result; i = inactive; ? = inconclusive; nt = not tested or not shown; ! = a repeat was not active; [ ] = dose if it differs, or a comment. Unless noted, calls follow the shape of the dose curve; as a rule, active = well fitted curve in the direction sought with a large enough effect; inconclusive = small, poorly fitted or top-dose-only effect, or another doubt; inactive = no such curve, though single readings can be large; an effect the other way counts as inactive or inconclusive.

SMILES	TDP1 cell CPT	DT40 TDP1 no CPT	LDHA block	IL1B secr inh	Gal4-VP16 FLuc	RORgamma inh
O=C1NC(=O)N(c2ccccc2)C(=O)/C1=C/c1ccc(Sc2ccccc2)o1	?	?	i	-101.0	i	i
C[C@H]1CC[C@@H]2[C@@H](C)[C@H]3[C@H](C[C@H]4[C@@H]5CC=C6CC(O[C@@H]7O[C@H](CO)[C@H](O)[C@H](O[C@@H]8O[C@H](CO)[C@@H](O)[C@H](O)[C@H]8O)[C@H]7O[C@H]7O[C@@H](C)[C@H](O)[C@@H](O)[C@H]7O)CC[C@]6(C)[C@H]5CC[C@]34C)N2C1 (stereo partly specified)	?	?	nt	nt	i	i
O=C(Nc1ccc(Cl)c(Cl)c1)O/N=C/c1ccncc1	?	?	i	-93.7	?	i
CCN(CC)C(=O)c1ccc(NC(=O)Cn2nc(-c3ccc(C)cc3)c3ccccc3c2=O)cc1	i	i	i	nt	nt	nt
COc1ccccc1CNCC(=O)Nc1cc(S(=O)(=O)N2CCCCC2)ccc1C	?	?	i	-59.7	nt	nt
CCOc1cc(CNCCc2ccccc2F)ccc1OC	?	?	i	i	i	i
CCOc1ccc(N2C(=O)CC(=O)NC2=O)cc1	i	i	i	i	i	i
COc1ccc2c(ccn2CC(=O)NCC2(CC(=O)O)CCCCC2)c1	nt	nt	i	nt	nt	nt
COc1c(CC=C(C)C)c2c(c3oc(=O)c(-c4ccc(O)cc4)c(O)c13)C=CC(C)(C)O2	i	i	nt	nt	i	i
Cc1ccc(S(=O)(=O)N2CCC(=O)N(CCOC(=O)Nc3cccc(Cl)c3)CC2)cc1	12µM	21µM	i	i	i	?
CN1CCc2cc3c(cc2[C@@H]1[C@@H]1OC(=O)c2c1ccc1c2OCO1)OCO3	nt	nt	nt	nt	i	i
CN1[C@@H](CC(=O)c2ccccc2)CCC[C@H]1C[C@H](O)c1ccccc1	23.7µM!	20.6µM!	i	i	i	i
CC(C)CCC(=O)O[C@H]1CC[C@H]2[C@@H]3CCC4=CC(=O)CC[C@]4(C)[C@H]3CC[C@]12C	i	i	nt	nt	nt	nt
Cc1ccc(Cl)cc1N1CCN(C(=O)C2CCN(S(=O)(=O)c3ccc4c(c3)oc(=O)n4C)CC2)CC1	1.16µM	0.731µM	i	nt	nt	nt
CCOc1cc2c(cc1OCC)-n1cccc1C(c1ccc(OC)c(O)c1)NC2 (stereo unspecified)	?	18.4µM	i	?	i	i
Cn1c(=O)oc2cc(S(=O)(=O)N3CCC(C(=O)N4CCN(c5ccccc5)CC4)CC3)ccc21	?	20.6µM	i	i	i	i
COc1ccc(-n2nnnc2C(CCc2ccccc2)N2CCC(n3c(=O)[nH]c4ccccc43)CC2)cc1 (stereo unspecified)	?	23µM	i	nt	nt	nt
COc1ccc(-c2coc3c(C(=O)Nc4cc(OC)c(OC)c(OC)c4)cccc23)c(C)c1	4.1µM	3.7µM	i	i	nt	nt
C/C(=N\N1CCCCCC1)c1c(O)n(C2CCCCC2)c(=O)[nH]c1=O	i	?	i	i	i	i
CN1[C@@H]2CC[C@H]1CC(OC(=O)N1Cc3ccccc3NC1=O)C2 (stereo partly specified)	nt	nt	nt	nt	i	i
CCCNC(=O)N1[C@H]2CC[C@@H]1C(C(=O)OC)=C(c1cc3ccccc3o1)C2	16.4µM	16.4µM	i	i	nt	nt
Cc1ccc(-c2nn3c(=O)cc(CN4CCN(C(=O)COc5ccc(C)c(C)c5)CC4)nc3s2)cc1	?	?	i	nt	nt	nt
CCN(CC)C(=O)c1ccc(NC(=O)CCn2nc(-c3ccc(C)cc3)c3ccccc3c2=O)cc1	18.4µM	14.6µM	i	nt	nt	nt
COc1ccc(-c2nn3c(=O)cc(CN4CCN(S(=O)(=O)c5ccc(C)cc5)CC4)nc3s2)cc1	20.6µM	16.4µM	i	nt	nt	nt
CN(C)c1ccc([N+](=O)[O-])c2cnccc12	nt	nt	i	nt	nt	nt
SMILES	TDP1 cell CPT	DT40 TDP1 no CPT	LDHA block	IL1B secr inh	Gal4-VP16 FLuc	RORgamma inh
COc1ccc2c3c1O[C@H]1[C@@H](O)C=C[C@H]4C(C2)NCCC341 (stereo partly specified)	nt	nt	nt	nt	i	i
N#Cc1ncc(N=Cc2ccc(N(CCCl)CCCl)cc2)s1	10.3µM	11.6µM	i	i	nt	nt
CN1CCCCC1Cn1cc(C(=O)c2cc([N+](=O)[O-])ccc2I)c2ccccc21 (stereo unspecified)	nt	nt	nt	nt	i	i
O=c1c2ccccc2nc(-c2ccc(Cl)cc2Cl)n1-c1nccs1	?	13µM	i	i	i	i
COc1ccccc1CNc1nc(NCc2ccccc2SC)c2sccc2n1	6.5µM	6.5µM	i	-99	nt	nt
C/C=C(\C)C(=O)N[C@@H](c1ccccc1)[C@@H](O)C(=O)O[C@H]1C[C@@]2(O)[C@@H](OC(=O)c3ccccc3)C3[C@](C)(C(=O)[C@H](OC(C)=O)C(=C1C)C2(C)C)[C@@H](O)C[C@H]1OC[C@@]31OC(C)=O (stereo partly specified)	0.013µM	0.0103µM	i	i	i	?
COC(=O)C1=C(c2ccc(-c3ccccc3)c(F)c2)C[C@@H]2CC[C@H]1N2C(=O)NCCCOC(C)C	14.6µM	13µM	i	i	nt	nt
COC(=O)C1=C(c2ccc(F)cc2OCc2ccccc2)C[C@@H]2CC[C@H]1N2C(=O)NCCOc1ccc(OC)cc1	?	16µM	i	?	nt	nt
CN(C)c1ccc(/C=C/c2cc[n+](C)c3ccccc23)cc1	0.411µM	0.231µM	i	-101.6	i[10 µM]	i
COc1ccc(N2C(=O)CC(N3CCC(n4c(=O)[nH]c5ccccc54)CC3)C2=O)cc1 (stereo unspecified)	?	?	i	i	i	i
COc1cc(OC)c(OC)cc1CN1CCN(C(=O)COc2ccc3ccccc3c2)CC1	?	26µM	i	?	i	i
C/C=C1\C[N@@+]2(C)CC[C@@]34C(=C(C=O)[C@H]1C[C@H]32)Nc1ccccc14	nt	nt	nt	nt	i	i
CCOc1cc(OP(=S)(OC)OC)nc(CC)n1	nt	nt	nt	nt	i	i
COc1ccccc1N1C(=O)NC(=O)/C(=C\c2cnn(-c3ccccc3)c2)C1=O	?	?	i	-89.7	i	i
Cc1nn(C)cc1C1SCC(=O)Nc2c1c(C)nn2-c1ccccc1 (stereo unspecified)	nt	nt	i	nt	nt	nt
O=C1NC(=O)N(Cc2ccc(F)cc2)C(=O)/C1=C\c1ccc([N+](=O)[O-])s1	13µM	8.2µM	i	i	i	i
CC1CCC2C(C)C(=O)OC3O[C@]4(C)CCC1[C@@]32OO4 (stereo partly specified)	nt	nt	nt	nt	i	i
Cc1ccnc(NC(=O)CCCc2ccc(N(CCCl)CCCl)cc2)n1	0.231µM	0.581µM	i	i	nt	nt
CCOc1cc(C2NCc3ccccc3-n3cccc32)ccc1OC (stereo unspecified)	i	i	i	?	i	i
